Data reported in PubChem BioAssay AID743279 (National Center for Advancing Translational Sciences (NCATS), 2014).
The campaign covered roughly 360,000 compounds. About 17,000 (4.7%) were called active. About 5% were inconclusive and are not listed. Many of the other results were omitted from the sample, so actives are more common in it than they were. Unmarked numbers belong to inactive results. No stated cut-off is given here; in the data, active means activity change below about -50%; inconclusive means mostly about -30% to -49%; inactive means weaker than that.
On the % scale 0 is the no-effect control and ±100 the full control effect.

Assay: qHTS for Inhibitors of Inflammasome Signaling: IL-1-beta AlphaLISA Primary Screen
Conditions: THP-1 LPS/ATP IL-1B secretion, 16 h; at 57.5 µM, hits give low values
How it was run: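 Secreted IL-1B measured by AlphaLISA bead assay after 16 h compound exposure of THP-1 cells; compounds (final up to 57.5 uM) added 1 h before LPS (250 ng/mL) and ATP (1.25 mM) stimulation; lower signal means less secretion.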
`CN(C)CCN(C(=O)C1CCCCC1)c1nc2cc3c(cc2s1)OCO3` showed an activity change of -5.98%.
With `C/C(=N/Nc1nc(-c2ccccc2)c(CC(=O)O)s1)c1ccccc1` the activity change was -6.09%.
Work on `COC(=O)c1ccc2nc(-c3ccccc3)c(Cc3ccc(OC)cc3C)n2c1` yielded an activity change of -3.04%.
With `COc1ccccc1-n1c(C)nc2cc(C(=O)NCc3ccc4c(c3)OCO4)ccc21` the activity change was -65.9% (active).
`Cc1ccc(-n2ncc3c(=O)n(-c4ccc(C)c(C)c4)c(-c4ccco4)nc32)cc1` showed an activity change of -18.4%.
Work on `COCCNC(=O)COc1ccc(N(C)S(=O)(=O)c2ccc3ccccc3c2)cc1` yielded an activity change of 22.7%.
Work on `CCCCSc1nc2c(c(=O)n1CC)SC(C)C2` (centres undefined) yielded an activity change of 25.4%.
In the case of `CN(C)CCNC(=O)c1ccc(Cl)c2cc3ccccc3nc12`, the activity change is reported as -112% (active).
`CCCNC(=O)c1cc(C2CCCCN2S(=O)(=O)c2cn(C)cn2)on1` (centres undefined) showed an activity change of 1.68%.
In the case of `CN(C)CCCN(C(=O)c1ccc(S(=O)(=O)N2CCCCCC2)cc1)c1nc2cc3c(cc2s1)OCCO3`, the activity change is reported as -66.5% (active).
Compound `COc1ccc(N(C)C(=O)CCS(=O)(=O)c2cccc3nsnc23)cc1` has an activity change of -11.5%.
For `O=C(NCc1nnc(SCC(=O)N2CCC(Cc3ccccc3)CC2)o1)c1ccco1`, the activity change was -92.1% (active).
Compound `COC(=O)[C@]12CCCCC=C1N(Cc1ccco1)C(=O)[C@H](CC(=O)NCC1CCCCC1)C2` has an activity change of -8.27%.
For `Cc1ccc(C)c(OCCC(=O)OCC(=O)NC(=O)NCc2ccccc2)c1`, the activity change was -87.8% (active).
Work on `CC(C)(C)OC(=O)N1CCC(C(=O)Nc2cccc(C(=O)NCCc3ccccc3)c2)CC1` yielded an activity change of 17.9%.
`CN(CC(=O)Nc1ccccc1[N+](=O)[O-])Cc1ccc(Br)cc1` showed an activity change of -6.83%.
`Cn1c(=O)[nH]c(=O)c2c1nc(N1CCN(CCO)CC1)n2CCSc1nc2ccccc2s1` gave an activity change of 10.2%.
Compound `CCOC(=O)N1C(=O)C[C@](Sc2ccc(C)cc2)(C(=O)OC)[C@H]1c1ccccc1` has an activity change of -13.1%.
In the case of `O=C(Nc1cc2c3c(c1)CC(=O)N3CCC2)c1ccccc1F`, the activity change is reported as 4.9%.
`COc1ccc(Cl)cc1NC(=O)NCC1CCN(Cc2ccccc2F)CC1` gave an activity change of -22.8%.
Compound `CCN1C(=O)[C@@H]2[C@@H](c3ccc(-c4ccc(OC)cc4)c(OC)c3)N3CCC[C@@]3(C(=O)OC)[C@@H]2C1=O` has an activity change of -7.49%.
`CCC(C)NCCOCCOc1ccc(Br)cc1C` (centres undefined) showed an activity change of -17.9%.
With `NS(=O)(=O)c1ccc(CCNC(=O)CNC(=O)Cc2ccccc2)cc1` the activity change was 12.6%.
Work on `COc1ccc2[nH]c(C(=O)N/N=C/c3cc(OC)c(OC)c(OC)c3)cc2c1` yielded an activity change of -6.28%.
`c1ccc(CNCc2ccc(CNCc3ccccc3)cc2)cc1` showed an activity change of -20.3%.
With `COc1ccc(/C=C/C(=O)c2ccc(NS(=O)(=O)c3ccc(C)cc3)cc2)cc1O` the activity change was -103% (active).
With `Cc1ccc(/C=C2/SC(=S)N(CCC(=O)NCCCN3CCOCC3)C2=O)cc1` the activity change was -83.3% (active).
Compound `CC(C)(C)N1C(=O)c2c(C(=O)OCc3ccccc3)[nH]c(-c3ccccc3)c2C1=O` has an activity change of 11.9%.
In the case of `C[C@@H]1CN([C@@H](C)CO)C(=O)c2cc(NS(C)(=O)=O)ccc2O[C@@H](C)CCCCO[C@H]1CN(C)C(=O)Nc1ccc2c(c1)OCO2`, the activity change is reported as -2.98%.
Work on `CC1=C(C(=O)N2CCOCC2)CC(CC(=O)NCc2cccc3ccccc23)C(=O)N1CCC1=CCCCC1` (centres undefined) yielded an activity change of -8.18%.
Compound `COCCNc1nc(NCc2ccc(NC(C)=O)cc2)c2sccc2n1` has an activity change of 29.5%.
For `COc1ccc(C(=O)COC(=O)c2ccc3ccccc3n2)cc1`, the activity change was 3.46%.
`COc1ccc(-c2nnc(SCC(=O)c3ccco3)n2-c2ccccc2)cc1` showed an activity change of -3.17%.
`Cc1ccc(S(=O)(=O)N(C)C)cc1NC(=O)CN1c2cccc3cccc(c23)S1(=O)=O` gave an activity change of 12.6%.
For `CC(C)n1c(NCc2c[nH]c3ccccc23)nc2ccccc21`, the activity change was -81.7% (active).
In the case of `CN(Cc1ccccc1)C(=O)CCC1CCN(C(=O)c2ccco2)CC1`, the activity change is reported as -7.63%.
`CC(C)Oc1cc(F)ccc1-c1cc(C(=O)Nc2ccc(F)cc2)[nH]n1` showed an activity change of -25.4%.
Work on `COc1ccc(CCNC(=O)C(Sc2ccccn2)c2ccccc2)cc1OC` (centres undefined) yielded an activity change of -6.65%.
`OCCc1ccc(NCCc2ccco2)cc1` gave an activity change of -19.5%.
For `CCOC(=O)c1ccc(NC(=O)c2nc[nH]c2C(=O)N[C@@H](CCCCNC(=O)OC(C)(C)C)C(=O)OC(C)(C)C)cc1`, the activity change was -62.8% (active).
For `C(#CCN1CCOCC1)CCCN1CCOCC1`, the activity change was 26%.
Work on `CCN1CCCC1CNC(=O)c1ccc2c(c1)NC(=O)/C(=C\c1ccccc1F)S2` (centres undefined) yielded an activity change of -14.5%.
`Cc1ccc(S(=O)(=O)c2c[nH]c3ccc(Cl)cc3c2=O)cc1` showed an activity change of -2.27%.
Work on `O=C1CCC/C=C/C[C@@H](CC(=O)N(CCO)Cc2ccccc2)C(=O)NC[C@H](c2ccccc2)O1` yielded an activity change of -15.8%.
In the case of `N#CCc1c[nH]c2ccc([N+](=O)[O-])cc12`, the activity change is reported as -1.78%.
Compound `CCOC(=O)c1[nH]ncc1CN1CCCC(C(=O)c2ccc(OC)cc2C)C1` (centres undefined) has an activity change of 0%.
Compound `C[C@H]1CN([C@@H](C)CO)C(=O)CCCn2cc(nn2)CO[C@@H]1CN(C)C(=O)Nc1ccccc1` has an activity change of -2.98%.
Compound `NCCCCC(C(=O)O)N(C(=O)OCc1ccccc1)C(=O)OCc1ccccc1` (centres undefined) has an activity change of -16.2%.
`COc1ccccc1C(=O)NC(CCSC)C(=O)N1CCN(C/C=C/c2ccccc2)CC1` (centres undefined) gave an activity change of -8.53%.
Work on `CCCC1C(c2ccccc2)C(C#N)(C#N)C2(C#N)CC1(N)NC2=O` (centres undefined) yielded an activity change of 3.18%.
In the case of `CNc1ccc(SC#N)cc1`, the activity change is reported as -70.1% (active).
With `CC1CCN(C(=S)c2cccc(O)c2)CC1` the activity change was 10.7%.
`CC(=O)Nc1ccc(-c2cn3cccnc3n2)cc1` gave an activity change of -2.21%.
With `CC1(C)OC(=O)C2=C(C[C@@H](C3CC3)O[C@H]2c2ccc(Cl)cc2)O1` the activity change was 6.02%.
With `O=C1N[C@@H](Cc2ccccc2)C(=O)N2[C@@H]3N(S(=O)(=O)c4ccc(F)cc4)c4ccccc4[C@]3(Br)C[C@@H]12` the activity change was -2.75%.
`CCC(C)c1ccccc1NC(=O)CN(C)CC(=O)Nc1ccccc1SC` (centres undefined) gave an activity change of -1.52%.
With `C=CCn1c(CCNC(=O)c2ccccc2F)nnc1SCC(=O)Nc1ccc(OC)cc1` the activity change was 0.328%.
Work on `COc1ccc(NS(=O)(=O)c2ccc(N3CCOCC3)c(NC(=O)/C=C/C(=O)O)c2)cc1` yielded an activity change of 12.3%.
For `Cc1cccc(N2CCN(c3ccc(NC(=O)/C=C\C(=O)O)cc3)CC2)c1`, the activity change was -21.2%.
With `O=C(NCCCN1CCOCC1)c1cn(-c2ccccc2)nc1-c1ccc(F)cc1` the activity change was -7.44%.
`O=C1CCNCCN1[C@H](CO)Cc1ccccc1` gave an activity change of 17.5%.
With `CC1CCN(C(=O)c2ccc(S(=O)(=O)Cc3cc(F)ccc3F)c([N+](=O)[O-])c2)CC1` the activity change was -96.6% (active).
Work on `CCCCN1C(=O)C(CC(=O)NCc2cccs2)CC(C(=O)N2CCCCCC2)=C1C` (centres undefined) yielded an activity change of 7%.
With `c1ccc2cc3c(NCCN4CCOCC4)ccnc3cc2c1` the activity change was -83.2% (active).
`Cc1nc2nc(C)c(CCC(=O)N3CCN(c4ccccc4)CC3)c(C)n2n1` showed an activity change of -17.6%.
`O=S(=O)(NCCCc1ccccc1)c1ccc(Br)cc1` gave an activity change of 8.22%.
`CCCCCC(=O)N1C[C@H](O)[C@@H](n2cc(COC(=O)c3ccccc3)nn2)C[C@@H]1c1ccc(C)cc1` showed an activity change of -14.9%.
Compound `O=C1OC(Oc2ccc(Br)cc2)(c2ccccc2)c2ccccc21` (centres undefined) has an activity change of -13.8%.
For `COc1ccc(C(=O)C2CCCN(Cc3cccn3-c3ccccn3)C2)c(C)c1` (centres undefined), the activity change was -99.7% (active).
Compound `CCN(CC)C(=O)C1=C(C)N(Cc2ccccc2)C(=O)C(CC(=O)NC(c2ccccc2)c2ccccc2)C1` (centres undefined) has an activity change of -15.6%.
With `Cc1cc(C)cc(NS(=O)(=O)c2ccc(Oc3ncc(C(F)(F)F)cc3Cl)cc2)c1` the activity change was -75.1% (active).
For `CS(=O)(=O)Nc1cccc(-c2cn3ccccc3n2)c1`, the activity change was -14%.
For `CCCCN1C(=O)C(CC(=O)NC(c2ccccc2)c2ccccc2)CC(C(=O)N2CCOCC2)=C1C` (centres undefined), the activity change was 14.9%.
`OC[C@@H]1CN(Cc2ccncc2)C[C@H](n2cnc3c(N4CCN(c5ccccc5)CC4)ncnc32)O1` showed an activity change of 3.63%.
Compound `O=C(O)c1ccccc1/C=N/Nc1ccc(S(=O)(=O)Nc2ccc(Cl)cc2)cc1[N+](=O)[O-]` has an activity change of 12.8%.
In the case of `CCc1ccc(C2C(C#N)=C(N)Oc3n[nH]c(CC(=O)OC)c32)cc1` (centres undefined), the activity change is reported as -9.71%.
With `C[C@@H]1CN([C@@H](C)CO)C(=O)CCCn2nncc2CO[C@@H]1CN(C)S(=O)(=O)c1ccc(-c2ccccc2)cc1` the activity change was -3.91%.
In the case of `O=S(=O)(Nc1ccc2ccccc2c1)N1CCCCC1`, the activity change is reported as -5.44%.
For `COc1ccccc1CSc1nc2ccccc2[nH]1`, the activity change was -54.1% (active).
For `COc1cccc(NC(=O)CN(C)C(=O)CSCc2nc3scc(-c4cccs4)c3c(=O)[nH]2)c1`, the activity change was -57.4% (active).
In the case of `CCC(CO)Oc1cc(NC(=O)c2cccc(F)c2)c2ncn(C(C)C)c2c1` (centres undefined), the activity change is reported as -4.82%.
For `CC(=O)OCC(COC(C)=O)OC(C)=O`, the activity change was 12.6%.
In the case of `O=C(/C=C/c1ccco1)NC(=S)Nc1ccccc1Br`, the activity change is reported as -18.4%.
In the case of `CCCCn1nnnc1C(c1cccc(OC)c1OC)N1CCN(C/C=C/c2ccccc2)CC1` (centres undefined), the activity change is reported as -23.9%.
